# Bioassay records deposited in PubChem BioAssay by The Scripps Research Institute Molecular Screening Center.
# The list is not random: actives were taken first. Their share in the collection is about 1.1%.
# SRC3 inh: human NCOA3 inhibition; Q9Y6Q9; HEK293 GAL4-SRC3 luciferase reporter, luminescence; inhibition, % at 3.6 µM; actives 0.17% (n = 360,000);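 active = inhibition above a per-campaign cutoff, the mean of all compounds plus 3 SD, cut at about 60% in these data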;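 note: higher means less SRC3-driven luciferase light from the GAL4 reporter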
# SRC2 inh: human SRC2 (NCOA2) inhibition | actives 0.17% (n = 370,000) | AID 651957 | HEK293 GAL4-SRC2 luciferase reporter, luminescence | inhibition, % at 9 µM | Q15596;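 active = inhibition above the mean inhibition of all tested compounds plus 3 SD, set per campaign, cut at about 52% in these data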
# SRC1 inh: inhibitors of human steroid receptor coactivator 1 (SRC1); Q15788; actives 0.12% (n = 360,000); HEK293 GAL4-SRC1 luciferase reporter, luminescence; AID 588354; inhibition, % at 3.6 µM;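 active = inhibition above the campaign mean plus 3 SD, with each screening campaign given its own cutoff, cut at about 60% in these data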
# COUP-TFII inh: inhibitors of human COUP-TFII (NR2F2); actives 0.7% (n = 370,000); P24468; HEK293T NGFI-A luciferase reporter, luminescence; AID 686940; inhibition, % at 8.6 µM;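 active = inhibition above a per-plate cutoff, mean inhibition of test wells between control levels plus 3 SD, cut at about 38% in these data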;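 note: cells cotransfected with COUP-TFII expression vector driving the NGFI-A reporter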
# Target sequence (P24468 whole entry, looked up): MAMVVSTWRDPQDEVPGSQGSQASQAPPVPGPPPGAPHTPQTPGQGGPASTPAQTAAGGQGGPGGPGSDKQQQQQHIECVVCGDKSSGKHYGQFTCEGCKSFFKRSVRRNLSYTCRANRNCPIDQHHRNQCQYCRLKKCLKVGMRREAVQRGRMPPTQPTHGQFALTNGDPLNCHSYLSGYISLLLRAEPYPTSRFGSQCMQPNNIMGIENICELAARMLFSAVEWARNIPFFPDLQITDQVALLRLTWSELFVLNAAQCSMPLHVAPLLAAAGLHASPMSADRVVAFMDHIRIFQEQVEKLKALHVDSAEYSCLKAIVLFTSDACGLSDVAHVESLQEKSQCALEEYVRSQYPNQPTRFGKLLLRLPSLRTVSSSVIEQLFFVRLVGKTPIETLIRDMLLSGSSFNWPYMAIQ
# GalR3 antag: human GalR3 antagonism; O60755; HEK293 GalR3-CNG cAMP membrane potential fluorescence; galR3 body fused to GalR1 C-terminus; inhibition, % at 3 µM; actives 0.44% (n = 360,000);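 active = inhibition above the screen-wide average plus 3 SD, cut at about 13% in these data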;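 note: forskolin and galanin both at EC90 stimulate the cells; cAMP rise reported by CNG channel membrane potential dye signal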
# LRH-1 inv ag: suppresses constitutive activity of human LRH-1; O00482; HEK293T StAR-luciferase reporter, LRH-1 transfected, 24 h; actives 0.13% (n = 360,000); inhibition, % at 3.6 µM;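 active = inhibition above the mean inhibition of all tested compounds plus 3 SD, cut at about 73% in these data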
# GalR3 conf: GalR3 (human) antagonism, confirmation. HEK293 GalR3 CNG cAMP biosensor, membrane potential fluorescence; galR3 fused to GalR1 carboxy tail; challenged with forskolin and galanin at EC90. AID 652245. inhibition, % at 3 µM. actives 59% (n = 1,600). shares compounds with GalR3 antag;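 active = inhibition above the primary screen's cutoff, the mean inhibition of all screened compounds plus 3 SD, cut at about 13% in these data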
# CNG parental: acts as nonspecific agonist in parental HEK-CNG cells; activation, % at 3 µM; AID 652268; HEK293-CNG parental cells, cAMP membrane potential fluorescence; normalised: DMSO wells 0%, forskolin wells 100%; actives 10% (n = 1,600); shares compounds with GalR3 antag; in the data active = activation above about 1.3%
# Numbers stand for hits; 0 = inactive; - = no result shown.
SMILES,SRC3 inh,SRC2 inh,SRC1 inh,COUP-TFII inh,GalR3 antag,LRH-1 inv ag,GalR3 conf,CNG parental
O=C(O)CCc1ccc(-c2cccs2)n1CC(=O)Nc1ccccc1C(F)(F)F,0,0,0,0,15,0,0,0
COC(=O)[C@]12C[C@H](CC(=O)NCc3ccc(C)o3)C(=O)N(Cc3cccc4ccccc34)C1=C[C@H](C(C)C)O[C@@H]2C1CC1,-,0,-,0,-,-,-,-
O=C(NC(=S)NC(=O)c1ccccc1F)c1ccccc1F,0,0,0,0,17.7,0,0,0
Nc1ncnc2c1ncn2[C@@H]1O[C@H](CO)[C@@H](O)[C@H]1O,0,0,0,0,112,0,0,5.8
CC(=O)N1CCc2c1cccc2S(=O)(=O)NC(CC(C)C)C(=O)Nc1ccc(Cl)c(Cl)c1 (configuration not stated),-,0,-,0,-,-,-,-
CCOc1ccc2[nH]c(=O)c(CN(Cc3ccco3)C(CC)c3nnnn3Cc3ccccc3)cc2c1 (configuration not stated),0,0,0,0,24,0,0,0
C/C(=N\O)c1ccco1,0,0,0,0,-,0,0,0
COn1c(SCc2ccc(Cl)cc2)nc2ccccc2c1=O,0,0,0,0,0,0,-,-
CCOC(=O)CNC(=O)CNC(=O)c1ccc(OCC(C)C)cc1,0,0,0,0,86,0,0,0
Clc1ccc(-n2c(SCc3cccc4ccccc34)nnc2-c2ccccc2)cc1,-,0,-,0,-,-,-,-
C#CC1(O)C2C=C(OC)C(=O)C1C(c1ccccc1)C2C (configuration not stated),-,0,-,0,-,-,-,-
O=C(CCc1ccccc1-c1ccccc1CCNC(=O)COCc1ccccc1)NCc1ccccc1,-,0,-,0,-,-,-,-
Oc1c(Br)cc(Br)cc1C=NCc1ccccc1,0,0,0,0,-,0,0,0
Cc1ccc(-c2sc(C(=O)NN)c(C)c2C#N)cc1,0,0,0,0,27,0,25,0
CCOC(=O)c1cc(-c2ccc(C#N)cc2)nc2c1c(C)nn2CCC#N,0,0,0,0,21.7,0,0,1.7
COc1ccc(C(NC(C)=O)c2cc(Cl)c3cccnc3c2O)cc1OC (configuration not stated),0,0,0,0,0,0,-,-
CS(=O)(=O)N1CCN(c2ccccc2NC(=O)c2ccc(Cl)cc2)CC1,0,0,0,0,-,0,0,0
COc1cc(C(Nc2ccc(S(=O)(=O)NCC3CCCO3)cc2)C(=O)NC(C)(C)C)cc(OC)c1OC (configuration not stated),0,0,0,0,16,0,0,0
CCCCc1ccc(NC(=O)c2ccc(N(C)S(C)(=O)=O)cc2)cc1,0,0,0,0,36,0,115,0
Cc1ccc(Cn2cc(CN(C3CC3)S(=O)(=O)c3ccccc3Br)nn2)cc1,-,0,-,0,-,-,-,-
Cn1c(=O)n(C)c2cc(CNC(=O)[C@H]3O[C@@H](n4cnc5c(N)ncnc54)[C@H](O)[C@@H]3O)ccc21,0,0,0,0,0,0,-,-
FC(F)(F)c1cc(-c2ccccc2)nc(N2CCCCCC2)n1,0,0,0,0,15,0,0,0
COc1ccc(CNC(=O)[C@@H](C)NC(=O)[C@@H]2Cc3ccccc3CN2)cc1,0,0,0,0,20,0,0,0
Cc1cc(Br)c(OCc2ccc(C(=O)N/N=C3\CC4CC=CC34)cc2)c(Br)c1 (configuration not stated),0,0,0,0,27,0,46,0
C/C(=N\NC(=O)c1ccc(C(=O)N/N=C(\C)c2ccco2)o1)c1ccco1,0,0,0,0,0,0,-,-
COc1cc(NC(=O)c2cc(Cl)ccc2Cl)ccc1-c1cc2ccccc2oc1=O,0,0,0,0,0,0,-,-
